Data from PubChem BioAssay (NCATS).
Inconclusive results are not listed. Where a call stands in place of a potency, no number is given. For some of these results: Measured potencies and affinities stand elsewhere. Calls of active or inactive are those of the source.

Assays:
[1] = Ebola virus entry assay, blue channel fluorescence
[2] = Ebola virus entry assay, reporter ratio channel; AC50: Channel type: primary unless noted; outcome: Channel type: primary unless noted
[3] = Ebola virus entry assay, blue channel (ratio component)
[4] = Ebola virus entry reporter assay, green channel fluorescence
[5] = Ebola virus entry cell assay, ratio channel
[6] = qHTS assay for measurement of the activity of small molecule inhibitors on Zika virus induced Caspase-3 activity in human iPSC derived neural progenitor cells (hNPCs) (AID 1224857; active = well fitted curve in the direction sought with a large enough effect; an effect the other way counts as inactive or inconclusive; note: nearly all actives have a fitted effect of over 65% in size); conditions: hNPCs ZIKV-induced caspase-3/7, Caspase-Glo luminescence, 6 h; series mostly up to 45.7 µM
In short: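 hNPCs seeded 350 cells/well, cultured 16–20 h; compounds added 1 h before ZIKV (2 FFU/cell), 37 C 6 h. Caspase-Glo 3/7 luminescence after 30 min RT; % inhibition from induction scaled to uninfected (0%) and infected (100%) wells.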

[7] = qHTS assay for measurement of the activity of small molecule inhibitors on Zika virus induced Caspase-3 activity in human astrocytoma cells (AID 1224859; active = well fitted curve in the direction sought with a large enough effect; an effect the other way counts as inactive or inconclusive); conditions: SNB-19 ZIKV-induced caspase-3/7, luminescence, 6 h; series mostly up to 45.7 µM
In short: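 Luminescence read-out (Caspase-Glo 3/7, 30 min RT) of caspase activity in SNB-19 cells infected 6 h with ZIKV, 2 FFU/cell, after 1 h compound pretreatment; % inhibition from induction normalised to uninfected (0%) and infected (100%) wells.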

[8] = qHTS assay to identify small molecule inhibitors of chordoma cells - UCH-1 (AID 1259355; active = well fitted curve in the direction sought with a large enough effect; an effect the other way counts as inactive or inconclusive; note: nearly all actives have a fitted effect of over 55% in size); conditions: UCH-1 chordoma viability, CellTiter-Glo, 48 h, combination; series mostly up to 46.1 µM
In short: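 Screening used approved and investigational drugs in 15-point titration against 800 seeded cells per well. A fixed combination of auranofin with camptothecin, doxorubicin, rubitecan and topotecan followed compound addition, and growth was scored by CellTiter-Glo after 48hr.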

[9] = qHTS assay to identify small molecule inhibitors of chordoma cells - UCH-2 (AID 1259356; active = well fitted curve in the direction sought with a large enough effect; an effect the other way counts as inactive or inconclusive); conditions: UCH-2 chordoma viability, CellTiter-Glo ATP luminescence, 48 h; series mostly up to 46.1 µM
[10] = Immunotoxin (HA22) sensitization/mitigation study. Vehicle arm (PBS) (AID 1159510); conditions: cancer cells viability with PBS vehicle (HA22 study); series mostly up to 46.1 µM; note: potency is the fitted concentration of half-maximal effect
[11] = Immunotoxin (SS1P) sensitization/mitigation study. Vehicle arm (DMEM) (AID 1159513); conditions: cell viability with vehicle (DMEM); series mostly up to 46.1 µM; note: potency is the fitted concentration of half-maximal effect
[12] = High-throughput drug toxicity screening in the BPDCN cell line Gen2.2 (AID 1224824); conditions: Gen2.2 BPDCN cells; at 45.8 µM (top of the series);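 note: cells exposed to compounds for 48 h before reading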
In short: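 Gen2.2 cells, 500 per well in phenol red-free RPMI with 10% FBS, exposed to compounds 48 h at 37 C, 5% CO2; viability by CellTiter-Glo luminescence. Percent activity scaled to DMSO (100%) and 9.2 uM bortezomib final (0%).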

[13] = High-throughput drug toxicity screening in the BPDCN cell line Cal-1 (AID 1224825); conditions: Cal-1 BPDCN cell viability, qHTS; at 45.8 µM (top of the series)
In short: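 CellTiter-Glo luminescence after 48 h compound exposure; percent activity scaled with DMSO as 100% and bortezomib (9.2 uM final) as 0%. Cal-1 cells seeded at 500/well in RPMI, 10% FBS, no phenol red.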

[14] = qHTS Screen of the MIPE 4.0 Collection Against Ewings Sarcoma (RDES) (AID 1259252; active = well fitted curve in the direction sought with a large enough effect; an effect the other way counts as inactive or inconclusive; note: nearly all actives have a fitted effect of over 35% in size; note: potency is the fitted concentration of half-maximal effect); conditions: RD-ES Ewing sarcoma viability, CellTiter-Glo, 48 h; series mostly up to 45.8 µM
In short: (§1)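 Log-phase cells in RPMI with 5% FBS attached for 4 h, then received compounds as a titration for 48 h at 37C, 5% CO2. Viability was read by CellTiter-Glo luminescence and normalized to DMSO and no-cell wells.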

[15] = qHTS Screen of the MIPE 4.0 Collection Against Ewings Sarcoma (EW8) (AID 1259255; active = well fitted curve in the direction sought with a large enough effect; an effect the other way counts as inactive or inconclusive; note: nearly all actives have a fitted effect of over 35% in size; note: potency is the fitted concentration of half-maximal effect); conditions: EW8 Ewing sarcoma viability, CellTiter-Glo, 48 h; series mostly up to 45.8 µM
In short: as §1

[16] = qHTS Screen of the MIPE 4.0 Collection Against Ewings Sarcoma (TC32) (AID 1259256; active = well fitted curve in the direction sought with a large enough effect; an effect the other way counts as inactive or inconclusive; note: nearly all actives have a fitted effect of over 45% in size); conditions: TC32 Ewing sarcoma viability, CellTiter-Glo, 48 h; series mostly up to 45.8 µM
In short: as §1

With CNS(=O)(=O)Cc1ccc2[nH]cc(CCN(C)C)c2c1 the outcome [1] was “inactive”, the outcome [2] was “inactive” and the outcome [3] was “inactive”. The outcome [4] was “inactive” and the outcome [5] was “inactive”.
With NC(=O)c1cn(Cc2c(F)cccc2F)nn1 the outcome [1] was “inactive”, the outcome [2] was “inactive” and the outcome [3] was “inactive”. The outcome [4] was “inactive” and the outcome [5] was “inactive”.
In the case of O=C(OC1C[C@H]2CC[C@@H](C1)[N+]21CCCC1)C(O)(c1ccccc1)c1ccccc1 (stereo not given in full), the outcome [1] is reported as “inactive”, the outcome [2] is reported as “inactive” and the outcome [3] is reported as “inactive”. For the same compound, the outcome [4] was “inactive” and the outcome [5] was “inactive”.
With C[C@@H]1C[C@H]2[C@@H]3CCC4=CC(=O)C=C[C@]4(C)[C@@]3(F)[C@@H](O)C[C@]2(C)[C@@]1(O)C(=O)CO the outcome [1] was “inactive”, the outcome [2] was “inactive” and the outcome [3] was “inactive”. The outcome [4] was “inactive” and the outcome [5] was “inactive”.
For Cc1[nH]c(=O)c(C#N)cc1-c1ccncc1, the outcome [1] was “inactive”, the outcome [2] was “inactive” and the outcome [3] was “inactive”. The outcome [4] was “inactive” and the outcome [5] was “inactive”.
In the case of O=C(C1CCCCC1)N1CC(=O)N2CCc3ccccc3C2C1 (stereo not given), the outcome [1] is reported as “inactive”, the outcome [2] is reported as “inactive” and the outcome [3] is reported as “inactive”. For the same compound, the outcome [4] was “inactive” and the outcome [5] was “inactive”.
In the case of COC(=O)C1=C(C)NC(C)=C(C(=O)OC(C)C)C1c1cccc2nonc12 (stereo not given), the outcome [1] is reported as “inactive”, the outcome [2] is reported as “inactive” and the outcome [3] is reported as “inactive”. The outcome [4] was “inactive” and the outcome [5] was “inactive”.
In the case of Cc1cn[nH]c1, the outcome [1] is reported as “inactive”, the outcome [2] is reported as “inactive” and the outcome [3] is reported as “inactive”. The outcome [4] was “inactive” and the outcome [5] was “inactive”.
In the case of CCN(C)C(=O)Oc1cccc([C@H](C)N(C)C)c1, the outcome [1] is reported as “inactive”, the outcome [2] is reported as “inactive” and the outcome [3] is reported as “inactive”. For the same compound, the outcome [4] was “inactive” and the outcome [5] was “inactive”.
With Nc1nnc(-c2cccc(Cl)c2Cl)c(N)n1 the outcome [1] was “inactive”, the outcome [2] was “inactive” and the outcome [3] was “inactive”. The outcome [4] was “inactive” and the outcome [5] was “inactive”.
For C=C1CC[C@@]2(O)[C@H]3Cc4ccc(O)c5c4[C@@]2(CCN3CC2CC2)[C@H]1O5, the outcome [1] was “inactive”, the outcome [2] was “inactive” and the outcome [3] was “inactive”. For the same compound, the outcome [4] was “inactive”, the outcome [5] was “inactive” and the Potency [6] was “inactive”. For the same compound, the outcome [7] was “inactive”, the Potency [8] was “inactive” and the Potency [9] was “inactive”.
With CN1C(=O)CC(C)(c2ccccc2)C1=O (stereo not given) the outcome [1] was “inactive”, the outcome [2] was “inactive” and the outcome [3] was “inactive”. For the same compound, the outcome [4] was “inactive” and the outcome [5] was “inactive”.
In the case of COc1cc(Cc2cnc(N)nc2N)cc(OC)c1OC, the outcome [1] is reported as “inactive”, the outcome [2] is reported as “inactive” and the outcome [3] is reported as “inactive”. For the same compound, the outcome [4] was “inactive” and the outcome [5] was “inactive”.
For CCCCN1C[C@H](O)[C@@H](O)[C@H](O)[C@H]1CO, the outcome [1] was “inactive”, the outcome [2] was “inactive” and the outcome [3] was “inactive”. For the same compound, the outcome [4] was “inactive” and the outcome [5] was “inactive”.
For O=C(O)CCNC(=O)c1ccc(N=Nc2ccc(O)c(C(=O)O)c2)cc1, the outcome [1] was “inactive”, the outcome [2] was “inactive” and the outcome [3] was “inactive”. For the same compound, the outcome [4] was “inactive” and the outcome [5] was “inactive”.
In the case of Nc1cc(-c2ccncc2)c[nH]c1=O, the outcome [1] is reported as “inactive”, the outcome [2] is reported as “inactive” and the outcome [3] is reported as “inactive”. The outcome [4] was “inactive” and the outcome [5] was “inactive”.
With Cc1ccc(-c2nc3ccc(C)cn3c2CC(=O)N(C)C)cc1 the outcome [1] was “inactive”, the outcome [2] was “inactive” and the outcome [3] was “inactive”. The outcome [4] was “inactive”, the outcome [5] was “inactive” and the outcome [7] was “inactive”. The Potency [8] was “inactive” and the Potency [9] was “inactive”.
In the case of COc1ccc2nc(S(=O)Cc3ncc(C)c(OC)c3C)[nH]c2c1 (stereo not given), the outcome [1] is reported as “inactive”, the outcome [2] is reported as “inactive” and the outcome [3] is reported as “inactive”. The outcome [4] was “inactive”, the outcome [5] was “inactive” and the Potency [10] was “inactive”. For the same compound, the Potency [11] was “inactive”.
In the case of N[C@@H]1C[C@H]1c1ccccc1, the outcome [1] is reported as “inactive”, the outcome [2] is reported as “inactive” and the outcome [3] is reported as “inactive”. For the same compound, the outcome [4] was “inactive”, the outcome [5] was “inactive” and the Potency [6] was “inactive”. For the same compound, the outcome [7] was “inactive”, the Potency [8] was “inactive” and the Potency [9] was “inactive”.
In the case of CCCCS(=O)(=O)N[C@@H](Cc1ccc(OCCCCC2CCNCC2)cc1)C(=O)O, the outcome [1] is reported as “inactive”, the outcome [2] is reported as “inactive” and the outcome [3] is reported as “inactive”. The outcome [4] was “inactive” and the outcome [5] was “inactive”.
With Cc1oncc1C(=O)Nc1ccc(C(F)(F)F)cc1 the outcome [1] was “inactive”, the outcome [2] was “inactive” and the outcome [3] was “inactive”. For the same compound, the outcome [4] was “inactive”, the outcome [5] was “inactive” and the Potency [10] was 20.9 µM (active).
With Oc1cn2c(n1)Nc1ccc(Cl)c(Cl)c1C2 the outcome [1] was “inactive”, the outcome [2] was “inactive” and the outcome [3] was “inactive”. For the same compound, the outcome [4] was “inactive”, the outcome [5] was “inactive” and the Potency [11] was 0.0066 µM (active).
With N[C@@H](Cc1ccc(N(CCCl)CCCl)cc1)C(=O)O the outcome [1] was “inactive”, the outcome [2] was “inactive” and the outcome [3] was “inactive”. The outcome [4] was “inactive”, the outcome [5] was “inactive” and the cell viability, % of control (lower = more cytotoxic) [12] was 5.36%. The viability (% of control) [13] was 4.8%, the outcome [7] was “inactive” and the Potency [14] was 5.26 µM (active). The Potency [15] was 3.32 µM (active) and the Potency [16] was “inactive”.
For O=C1NC(=O)C(c2ccccc2)(c2ccccc2)N1, the outcome [1] was “inactive”, the outcome [2] was “inactive” and the outcome [3] was “inactive”. The outcome [4] was “inactive” and the outcome [5] was “inactive”.
With Cc1cccc(Nc2ccccc2C(=O)O)c1C the outcome [1] was “inactive”, the outcome [2] was “inactive” and the outcome [3] was “inactive”. For the same compound, the outcome [4] was “inactive” and the outcome [5] was “inactive”.
In the case of C[C@@H](O)[C@H]1C(=O)N2C(C(=O)O)=C(S[C@@H]3CN[C@H](C(=O)N(C)C)C3)[C@H](C)[C@H]12, the outcome [1] is reported as “inactive”, the outcome [2] is reported as “inactive” and the outcome [3] is reported as “inactive”. For the same compound, the outcome [4] was “inactive” and the outcome [5] was “inactive”.
With O=NN(CCCl)C(=O)NC1CCCCC1 the outcome [1] was “inactive”, the outcome [2] was “inactive” and the outcome [3] was “inactive”. For the same compound, the outcome [4] was “inactive” and the outcome [5] was “inactive”.
For O=C1CC[C@@]2(O)[C@H]3Cc4ccc(O)c5c4[C@@]2(CCN3CC2CC2)[C@H]1O5, the outcome [1] was “inactive”, the outcome [2] was “inactive” and the outcome [3] was “inactive”. The outcome [4] was “inactive”, the outcome [5] was “inactive” and the cell viability, % of control (lower = more cytotoxic) [12] was 200%. The viability (% of control) [13] was 62%, the Potency [6] was “inactive” and the outcome [7] was “inactive”. For the same compound, the Potency [14] was “inactive”, the Potency [15] was “inactive” and the Potency [16] was “inactive”. The Potency [8] was “inactive” and the Potency [9] was “inactive”.
With O=c1[nH]cnc2c1ncn2[C@H]1CC[C@@H](CO)O1 the outcome [1] was “inactive”, the outcome [2] was “inactive” and the outcome [3] was “inactive”. The outcome [4] was “inactive” and the outcome [5] was “inactive”.
